Source: PubChem BioAssay (National Center for Advancing Translational Sciences (NCATS))
NPC1 promoter act – activators of NPC1 promoter | Huh7 NPC1 promoter luciferase reporter, 24 h | Potency, µM (doses to about 9.22 µM), without a hit: at the top dose activation, usual class: activators | 320,000 compounds, 2.4% hits; note: % of control where 0% means no effect; nearly all actives have a fitted effect of over 60% in size
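NPC1 promoter–luciferase Huh7 cells; 24 h compound; luminescence.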
Rab9 promoter act – Rab9 promoter activation. Huh7 Rab9 promoter-luciferase reporter, luminescence, 24 h. 320,000 compounds, 2.8% hits. Potency, µM (doses to about 9.22 µM), for the others: top-dose activation, negative = inhibition, usual class: activators; note: % of control where 0% means no effect; nearly all actives have a fitted effect of over 60% in size
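Huh7 cells stably carrying Rab9 promoter–luciferase reporter, plated 1500 cells/well, compound added after 2 h and incubated 24 h at 37 °C; luciferase luminescence then read after 10 min with detection reagent.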
ELG1 genotox – genotoxicity induction in ELG1-luciferase HEK293T cells. HEK293T ELG1-luciferase reporter, luminescence, 16 h. Potency, µM (titrated, usually from 46 µM), without a hit: at the top dose activity change, positive = activation, usual class: activators. 330,000 compounds, 1.3% hits. AID 504466; note: % of control where 0% means no effect; nearly all actives have a fitted effect of over 60% in size
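Reporter readout depends on ELG1 protein level, which increases with genetic stress. After 16 hr compound exposure at 37 °C, luciferase activity was quantified using ONE-Glo.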
FLuc modulator – inhibits or activates purified firefly luciferase, miR-21 counter-screen. P08659. purified FLuc, Km substrates, luminescence inhibition. Potency, µM (doses to about 57.5 µM), without a hit: top-dose activity change, negative = inhibition, usual class: inhibitors. 360,000 compounds, 6.9% hits;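 note: plate controls were vehicle for no effect and reference inhibitor for full effect; nearly all actives have a fitted effect of over 55% in size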
Target sequence (P08659 whole entry, looked up): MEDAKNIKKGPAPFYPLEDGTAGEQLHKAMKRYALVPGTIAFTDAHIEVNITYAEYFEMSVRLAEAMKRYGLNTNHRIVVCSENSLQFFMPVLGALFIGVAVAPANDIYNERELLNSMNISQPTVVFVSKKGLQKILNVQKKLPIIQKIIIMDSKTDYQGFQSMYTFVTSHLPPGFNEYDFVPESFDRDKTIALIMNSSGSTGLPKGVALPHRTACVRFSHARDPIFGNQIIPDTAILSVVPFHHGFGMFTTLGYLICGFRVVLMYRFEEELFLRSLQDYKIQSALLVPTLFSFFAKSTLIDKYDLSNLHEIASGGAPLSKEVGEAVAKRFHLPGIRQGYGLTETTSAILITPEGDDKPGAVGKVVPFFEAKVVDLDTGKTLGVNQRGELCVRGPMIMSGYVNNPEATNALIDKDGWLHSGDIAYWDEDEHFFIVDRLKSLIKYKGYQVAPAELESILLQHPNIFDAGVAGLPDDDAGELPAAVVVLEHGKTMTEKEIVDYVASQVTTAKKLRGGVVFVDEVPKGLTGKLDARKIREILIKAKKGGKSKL
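Purified P. pyralis luciferase, 10 nM final, with Km-level 10 uM D-luciferin and 10 uM ATP in 50 mM Tris acetate pH 7.5, 10 mM Mg acetate, 0.01% Tween-20, 0.05% BSA; 6-point qHTS titration about 60 µM downward; luminescence read.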
ELG1 repair inh – blocks ELG1-dependent DNA repair in HEK293T cells; HEK293T ELG1-luciferase reporter, luminescence, 16 h; DNA damage induced by 5-fluorouridine; Potency, µM (titrated, usually from 46.1 µM), for the others: at the top dose activity change, negative = inhibition, most hits filed as inhibitors; 330,000 compounds, 2.3% hits; note: % is set by controls: 0 for no effect and ±100 for the full control effect; nearly all actives have a fitted effect of over 55% in size
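Step one: seed 2,000 cells per well. Step two: pin-transfer compound or DMSO alongside 5-fluorouridine. Step three: incubate 16 hr, 37 °C, 5% CO2. Step four: add ONE-Glo, wait 30 min, read luminescence.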
SMN2 splice up – SMN2 splice variant enhancement; 210,000 compounds, 2.8% hits; HEK293 SMN2-luciferase splicing reporter, luminescence, 30-36 h; Potency, µM (doses to about 46.1 µM), without a hit: at the top dose activity change, positive = activation, most hits filed as activators; AID 1458; note: % of control where 0% means no effect; nearly all actives have a fitted effect of over 55% in size
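HEK293 cells carry an SMN2 […]–luciferase reporter in which exon 7 inclusion puts luciferase in frame. Cells were plated 10-12 h before compound addition, then incubated 30-36 h at 37C. ONE-Glo luminescence was read; sodium butyrate at 4.5 mM final served as control.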
* marks the source's active call; other numbers are inactive results; ? = inconclusive; / = no result given; [ ] = remark or other dose. Most compounds without a hit are left out; they make up all but 9.4% or so of the library. Calls come from the whole dose curve; as a rule, active = well fitted curve in the direction sought with a large enough effect; inconclusive = small, poorly fitted or top-dose-only effect, or another doubt; inactive = no such curve, though single readings can be large; an effect the other way counts as inactive or inconclusive. Potency is the fitted concentration of half-maximal effect.

SMILES	NPC1 promoter act	Rab9 promoter act	ELG1 genotox	FLuc modulator	ELG1 repair inh	SMN2 splice up
O=C(O)c1cc(-c2ccc3ccccc3n2)nc2ccccc12	?	2.82µM*	?	0.601µM*	?	/
C/C(=N\NC(=O)c1cc2c(s1)CCC(C)C2)c1ccc[nH]1 (stereo not given)	1.78µM*	1.58µM*	?	0.757µM*	?	/
O=C(c1cc(C(F)(F)F)cc(C(F)(F)F)c1)N1CCC2(CCCN(c3ccncc3)C2)CC1	/	/	/	/	/	-9.1%
O=C1/C(=N\S(=O)(=O)c2cccs2)C([n+]2cccc(Cc3ccccc3)c2)=C([O-])c2ccccc21	-15.2%	-38.0%	3.5%	2.6%	2.31µM*	/
CCc1ccc(NC(=O)C2CCN(S(=O)(=O)c3cccc(-c4noc(C)n4)c3)CC2)cc1	/	/	/	-12.6%	/	/
COc1ccc(OC)c(-c2cc(C(=O)Nc3c(C)nn(Cc4ccccc4Cl)c3C)no2)c1	-9.5%	-1.9%	-10.8%	5.6%	0.0%	-25.1%
O=C(CNc1ccc(F)cc1)N/N=C/c1c(O)ccc2ccccc12	-10.2%	-9.9%	?	-15.9%	-27.7%	/
Cc1ccc(C(=O)O/N=C(\N)Cc2cccc3ccccc23)cc1	0.2%	8.5%	-9.8%	-8.4%	16.6%	/
COc1cc(/C=N/Nc2ccccc2[N+](=O)[O-])cc(OC)c1O	2.1%	1.0%	?	?	1.6%	7.7%
Cc1ccnc(NC(=O)c2ccc(S(=O)(=O)N3CCC(C)CC3)cc2)c1	-1.6%	-3.6%	0.731µM*	6.75µM*	?	/
O=C(NCCc1ccccc1)c1ccco1	?	?	?	?	?	12.6µM*
COc1ccc(CNC(=O)Cn2c(-c3ccccc3)cc(C(C)=O)c2C)cc1OC	/	/	/	-0.5%	/	-11.0%
Cc1cccc(-n2cc(CN3CCN(Cc4nccn4C)CC3)c(-c3cccc(F)c3)n2)c1	3.1%	8.0%	-0.6%	26.9µM*	18.3µM*	/
CCN1CCN(S(=O)(=O)c2cccc([N+](=O)[O-])c2)CC1	1.5%	-6.4%	-0.3%	-1.5%	1.4%	17.7%
O=P1(O)Oc2c(-c3ccccc3)cc3ccccc3c2-c2c(c(-c3ccccc3)cc3ccccc23)O1	/	/	/	/	/	-1.5%
C[N@@+]1(CC[N@@+]2(C)CCC[C@H]2c2cccnc2)CCC[C@@H]1c1cccnc1	/	/	/	/	/	-0.1%[9.22 µM]
Cc1occc1C(=O)N=Nc1c(O)n(C)c2ccccc12	?	?	?	1.69µM*	?	2.82µM*
Cc1ccc(C)c(-c2nc3ccc(N)cc3[nH]2)c1	-2.6%	-1.3%	?	?	?	15.6%
Nc1[nH]nc2nc(NCc3ccccc3)c3c(c12)CCN(Cc1ccccc1)C3	2.4%	2.8%	1.5%	4.1%	?	25.1µM*
Cn1c(=O)c2c(nc3n(-c4ccc(O)cc4)c(-c4ccc(Br)cc4)cn23)n(C)c1=O	/	/	/	1.8%	/	-8.0%
O=c1[nH]ncc(N/N=C\c2ccc(O)cc2O)c1Cl	-0.2%	-1.2%	?	?	?	22.6%
CCOC(=O)Cc1cc(=O)n2[nH]c(C)cc2n1	-1.2%	-3.3%	3.8%	-0.6%	17.8%	30.8%
CCc1c(C(=O)NC2CCCc3ccccc32)[nH]c(C)c1C(C)=O (stereo not given)	-1.1%	0.3%	-9.3%	-2.2%	?	/
C[C@@H]1CN([C@@H](C)CO)C(=O)c2cc(NS(C)(=O)=O)ccc2O[C@@H]1CN(C)S(=O)(=O)c1ccccc1	/	/	5.2%	/	13.8%	/
Nc1c(C(=O)Nc2ccccc2)sc2nc(-c3ccco3)ccc12	?	?	5.7%	12µM*	0.0%	2.2%
SMILES	NPC1 promoter act	Rab9 promoter act	ELG1 genotox	FLuc modulator	ELG1 repair inh	SMN2 splice up
C=CCOC(=O)N[C@@H](c1cccs1)C(C(C)=O)C(C)=O	/	/	/	/	/	-4.6%
Cc1ccc(NC(=O)c2oc3ccccc3c2NC(=O)c2ccc(F)c(F)c2)cc1	/	/	/	-2.6%	/	-4.3%
CCC(Cc1ccccc1)NC(=O)Cn1ncc2c3ccccc3n(Cc3ccccc3)c2c1=O (stereo not given)	/	/	/	5.6%	/	0.0%
Cc1ccc(NC(=O)C(=Cc2ccc(C(=O)O)cc2)C(=O)Nc2ccc(C)cc2C)c(C)c1	-27.8%	-39.4%	-25.5%	?	16.4µM*	/
CC(C)CCNC(=O)c1cccc(Nc2nc3ccccc3n3nnnc23)c1	/	/	/	0.2%	/	1.7%
O=[N+]([O-])c1cccnc1N/N=C/c1ccccc1O	-4.4%	?	?	?	?	-51.4%
O=C(O)CN1C(=O)/C(=C\c2cccc(OCc3ccccc3)c2)SC1=S	2.7%	6.6%	5.2%	15.1µM*	?	/
Cc1cc(C(=O)O)ccc1-c1ccc(/C=C2\SC(=O)N(CC(=O)Nc3ccc4c(c3)OCO4)C2=O)o1	-2.5%	-1.6%	-0.2%	?	-5.6%	/
COCC(C)n1c(C)cc(C(=O)CSc2nc(C)c(C)c(C)n2)c1C (stereo not given)	-6.8%	-6.8%	-4.5%	-19.4%	-22.0%	/
Cn1ncc2c(Nc3cccc(Cl)c3)nc(Nc3cccc(Cl)c3)nc21	-3.5%	-4.0%	-9.2%	?	?	-6.8%[9.22 µM]
O=C(O)c1cc(N/N=C/c2ccc(N3CCOCC3)cc2)ccc1Cl	?	?	?	0.601µM*	?	/
CN(C(=O)CSc1nnc(-c2cccnc2)o1)C1CCCCC1	-1.0%	-0.9%	0.6%	-2.1%	15.4%	/
C=CCNC(=O)c1nn2cccnc2c1Cl	5.5%	6.6%	3.4%	-2.1%	?	24.5%
CCCCCCN1C=CC(=C2C(=O)c3ccccc3C2=O)C=C1	?	0.112µM*	0.184µM*	0.213µM*	?	/
COc1ccccc1/C=C/c1nc2ccccc2n1C(C)C	/	/	/	3.38µM*	/	?
CC(=O)c1cccc(NC(=O)C2C3C=CC(C4CC34)C2C(=O)O)c1 (stereo not given)	5.8%	-4.3%	-0.5%	-1.2%	5.2%	-1.8%
O=C(CSc1ccc(Cl)cc1)Nc1ccccc1N1CCN(C(=O)c2ccc(Cl)cc2)CC1	1.1%	-2.8%	-6.2%	-0.6%	23.1µM*	-37.8%
CN(C)c1ccc(C(CNS(=O)(=O)c2ccc(Br)cc2)N2CCCC2)cc1 (stereo not given)	/	/	/	-4.2%	/	/
CC(=O)c1c(C)[nH]c(C(=O)OCc2csc(CC(=O)Nc3ccccc3C)n2)c1C	/	/	-1.9%	/	13µM*	/
Cc1cc(C)c2nc3nc(C)c(C)cc3c(N)c2c1	-16.6%	-29.4%	13.4%	16.9µM*	5.3%	-78.6%
C/C(=C\C(=O)c1ccccc1)NCc1ccc(F)cc1	7.5%	19.9%	0.1%	19µM*	?	-6.0%
Cc1ccc(C(=O)Nc2cccc(-c3nc4ncccc4o3)c2)cc1	29.2%	6.4%	-19.0%	13.5µM*	0.0%	/
O=C1S/C(=C/c2ccc(N3CCOCC3)o2)C(=O)N1Cc1ccc(F)cc1	-0.5%	-4.0%	1.1%	?	0.4%	-17.0%
CS/C(N)=N/N=C/c1ccc2c(c1)OCO2	?	2.82µM*	?	8.49µM*	?	/
CN(CC(=O)Nc1ccc(F)c(F)c1F)C(=O)c1ccc(=O)[nH]c1	0.891µM*	1.12µM*	4.61µM*	4.26µM*	?	/
COC(=O)[C@H](Cc1ccccc1)NC(=O)NCc1ccc(C)cc1	3.9%	-6.8%	0.5%	21.3µM*	13.2%	/
Cc1c(C(=O)NC(C)c2ccccc2)sc2ncnc(N(C)C3CCCCC3)c12 (stereo not given)	/	/	/	6.8%	/	/
COc1ccc(CCNC(=O)c2cc(-c3ccc(C)c(C)c3)nc3ccccc23)cc1OC	/	/	/	2.69µM*	/	/
